Compound activity (PubChem BioAssay)
In the library only some 2.5% were active in any assay of this set; here they are far more common.
EWS-Fli inh: EWS/Fli transcriptional activity inhibition; A673 NR0B1-luciferase reporter, viability-normalised; inhibition, % at 12.6 µM; 350,000 compounds, 0.67% hits;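 active means mean inhibition of at least 50% after viability correction, with every replicate also passing that limit; inconclusive means mean reaches 50% but only one of two replicates passes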;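 further: firefly luciferase signal divided by Alamar Blue viability fluorescence both relative to DMSO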
F508del corr: CFTR F508del correction in bronchial cells. AID 720511. CFBE cells, YFP halide quenching; stimulated with forskolin plus potentiator P3; % fluorescence drop versus neutral controls. 350,000 compounds, 0.36% hits. activity (quench increase), % at 7.58 µM;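 active means mean added fluorescence quench of at least 8% versus neutral control, with both replicates also reaching 8%; inconclusive means only one of the mean or replicate conditions met; inactive means mean below 8% and not both replicates reaching 8%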;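 further: cells transiently co-express mutant CFTR-F508del with the halide-sensitive YFP; corrector assay measuring rescue of mutant channel to the surface after 24 h compound exposure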
HIV Env fusion: inhibitors of HIV Env-mediated cell fusion | 360,000 compounds, 1.1% hits | AID 651610 | inhibition, % at 12.3 µM | HeLa-JRFL Env/CEM21 cell fusion, luciferase;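 active means mean replicate inhibition score of at least 50 and every replicate individually at or above 50; inconclusive means only one of the two criteria met; inactive means mean below 50 and not all replicates reaching 50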;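 further: 0% = plate neutral controls and 100% = maraviroc near 300 nM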
PAX8 reporter: lowers PAX8-driven luciferase in RMG-I cells. RMG-I TPO-luciferase reporter, SteadyGlo, 24 h. inhibition, % at 12.6 µM. 360,000 compounds, 1.2% hits. AID 652154;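 active means mean replicate inhibition at least 60% with every replicate also reaching 60%; inconclusive means only one of the two criteria is met; inactive means mean below 60% and not all replicates reaching 60%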;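 further: luciferase light reporting Pax8 driven TPO promoter activity; plate controls were median of neutral control wells for no effect and mitoxantrone controls for full effect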
GAA850 FXN act: activators of GAA850 frataxin (FXN) promoter; 360,000 compounds, 0.56% hits; AID 540364; activation, % at 6 µM; HEK293 lucGAA850 FXN promoter luciferase reporter, 24 h; percent of 10 µM SAHA response;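 active means activation above the average of all compounds screened plus 3 SD, cutoff fixed separately per campaign, cut at about 7.5% in these data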;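 further: 0% = DMSO wells and 100% = 10 µM SAHA wells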
GAA30 FXN cntr: GAA30 FXN promoter activation counter-screen | activation, % at 6 µM | shares compounds with GAA850 FXN act | 1,900 compounds, 66% hits | HEK293 lucGAA30 FXN promoter luciferase, 24 h; DMSO = 0%, 5 µM ipriflavone = 100% | AID 588350;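 active means mean activation above the mean of solvent-only control wells plus 3 SD, cut at about 22% in these data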;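 further: counterscreen of GAA850 promoter hits where activity marks nonselective or luminescence artifacts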
GAA850 confirm: confirmation of GAA850 frataxin (FXN) promoter activators; activation, % at 6 µM; shares compounds with GAA850 FXN act; HEK293 lucGAA850 FXN promoter luciferase reporter, 24 h; 100% = activation by SAHA; 1,900 compounds, 86% hits;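 active means mean activation above a set limit taken from the primary screen, cut at about 8% in these data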;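 further: 0% = DMSO wells and 100% = 10 µM SAHA wells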
Numbers without * were called inactive; i = inactive; ? = inconclusive; nt = no result shown; [ ] = another dose, or the depositor's remark.

SMILES	EWS-Fli inh	F508del corr	HIV Env fusion	PAX8 reporter	GAA850 FXN act	GAA30 FXN cntr	GAA850 confirm
CC1(C)Cc2c(c(-c3ccco3)nc3sc4c(NCCCO)ncnc4c23)CO1	2	7	3	10	7.7*	9	14*
Cc1cccc(Nc2nc(-c3sc(C)nc3C)cs2)c1	-43	1	-22	-65	8.5*	97*	32*
Nn1c(C2CCCCC2)nc2ccccc2c1=O	7	1	10	7	-2	nt	nt
Cc1nn(C)cc1/C=C/C(=O)c1ccccc1	nt	nt	-115	nt	1	nt	nt
COc1cc(C)nc(NCc2ccccc2)n1	nt	nt	-92	-17	0	nt	nt
O=C(Nc1ccc2oc(-c3ccncc3)nc2c1)c1ccccc1	-15	-1	5	-7	1	nt	nt
O=C(Nc1ncc(Cc2cccc(Cl)c2)s1)C1CCCO1 (centres undefined)	nt	nt	nt	nt	8.2*	87*	28*
CC(C)CN(C(=O)C(c1ccccc1)c1ccccc1)c1c(N)n(CC(C)C)c(=O)[nH]c1=O	3	1	79*	-2	7.9*	13	5
COc1cc(/C=C/C(=O)OCC(=O)NC(=O)NC(C)C)ccc1OCC#N	nt	nt	12	3	1	nt	nt
COc1ccc2c3c(n(C)c2c1)[C@@H](CO)N(C(=O)c1ccccc1)CC31CCN(C)CC1	-11	-1	nt	-24	nt	nt	nt
CC(C)Cc1cc(C(=O)O)c2ccccc2n1	nt	nt	nt	nt	1	nt	nt
COc1ccc(C(=O)C(C)N(C(=O)c2ccc(Cl)cc2Cl)N2C(=O)C3C4C=CC(C4)C3C2=O)cc1 (centres undefined)	nt	nt	123*	nt	7.8*	25*	14*
CC(=O)N(C)C[C@@H]1Oc2cc(-c3ccccc3F)ccc2S(=O)(=O)N([C@H](C)CO)C[C@@H]1C	-11	-3	14[16.7 µM]	nt	nt	nt	nt
O=C(NC12CC3CC(CC(C3)C1)C2)OCCNC1CCCCC1	0	2	77*	-12	15*	23*	10*
C=CCNc1nc(SCC=C)nc2ccsc12	nt	nt	nt	nt	7.9*	21	9.7*
C[C@H]1CCCCO[C@H](CN(C)C(=O)Nc2ccc(C(F)(F)F)cc2)[C@@H](C)CN([C@@H](C)CO)C(=O)c2cc(NC(=O)Nc3ccc(C(F)(F)F)cc3)ccc2O1	-12	-1	45[16.7 µM]	8	nt	nt	nt
COc1ccc(-c2ccc3c(c2)O[C@@H](CN(C)Cc2ccccc2C(=O)O)[C@@H](C)CN([C@H](C)CO)S3(=O)=O)cc1	-3	0	14[16.7 µM]	nt	nt	nt	nt
COC(=O)c1ccc(CSC(=N)N)o1	5	3	-20	-7	8.5*	31*	13*
C=CCn1c(SCC(=O)c2[nH]c(C)c(C(C)=O)c2C)nnc1-c1ccncc1	nt	nt	nt	nt	-2	nt	nt
CC1CCc2c(sc(NC(=O)c3noc4c3CCCC4)c2C(N)=O)C1 (centres undefined)	-132	-2	-20	-21	7.8*	102*	29*
CO[C@H]1CN(C)C(=O)c2ccc(NC(=O)c3cccc(Oc4ccccc4)c3)cc2OC[C@H](C)NC[C@@H]1C	-12	1	nt	-18	nt	nt	nt
O=C(/C=C/C=C/c1ccccc1)c1ccco1	-51	5	-48	-33	9.5*	106*	44*
CCCCC(=O)/C=C/n1c(=S)oc2ccccc21	17	4	-112	-51	8.5*	-20	23*
COc1ccccc1NC(=O)N1CCCCN2[C@H](CO)[C@H](c3ccc(-c4ccccc4)cc3)[C@@H]2C1	-6	-3	nt	1	nt	nt	nt
COc1ccc(Nc2ccc3c(c2)=NC2(CCCCC2)[N+]=3[O-])cc1	nt	nt	0	75*	17*	50*	106*
SMILES	EWS-Fli inh	F508del corr	HIV Env fusion	PAX8 reporter	GAA850 FXN act	GAA30 FXN cntr	GAA850 confirm
CCCOc1ccc(-c2c(=O)n(O)c3ccccc3[n+]2[O-])cc1	-42	1	-42	-35	11*	95*	31*
CCC(=O)Nc1cccc(NC(=S)NC(=O)c2ccc(C)cc2)c1	-45	-2	-37	-242	8.2*	107*	34*
O=C(COC(=O)Cn1cnc2ccccc21)Nc1ccc2c(c1)C(=O)c1ccccc1C2=O	-91	0	-90	-166	8.7*	108*	46*
COc1cccc(C(=O)Nc2cc3c(cc2Cl)OCCCO3)c1	nt	nt	-108	-201	7.9*	101*	32*
CO[C@H]1CN(C)C(=O)c2cccc(C#N)c2OC[C@@H]2O[C@H](CC[C@H]2OC)CCN(C)C(=O)[C@H]1C	-1	-2	7[16.7 µM]	-2	nt	nt	nt
Nn1nnc2ccccc21	-18	2	94*	0	20*	46*	16*
C[C@H](CO)N1C[C@H](C)[C@@H](CN(C)C(=O)Nc2cccc3ccccc23)Oc2ccc(NC(=O)Nc3ccc(C(F)(F)F)cc3)cc2CC1=O	16	2	-18[16.7 µM]	47	nt	nt	nt
O=C(COC(=O)c1cccnc1)c1ccc(Cl)cc1	6	1	nt	nt	11*	22*	5
CC[C@]12c3[nH]c4ccccc4c3CCN1C(=O)C(CC(=O)NCC13CC4CC(CC(C4)C1)C3)C[C@@H]2C(=O)N1CCN(C(=O)C2CC2)CC1 (some centres undefined)	5	1	100*	31	9.0*	-10	3
CCNC(=O)[C@H]1[C@H](CO)[C@H]2Cn3c(ccc(-c4cccc(C(=O)N(C)C)c4)c3=O)[C@@H]1N2	-15	1	nt	nt	nt	nt	nt
CN(c1ccccc1)S(=O)(=O)c1ccc(NC(=O)c2ccccc2)cc1	nt	nt	9	-18	4	nt	nt
COc1ccc(C(=O)Nc2nc3ccccc3s2)cc1OC	-214	-2	-98	-217	11*	116*	29*
CCOc1nc(C)ccc1-c1noc(-c2ccco2)n1	-13	-1	nt	nt	7.7*	53*	18*
C[C@@H]1CN([C@H](C)CO)C(=O)c2cc(NC(=O)NC3CCCCC3)ccc2O[C@@H](C)CCCCO[C@@H]1CN(C)Cc1ccc(C(F)(F)F)cc1	1	0	-23[16.7 µM]	-25	nt	nt	nt
CN(CC(=O)Nc1ccc(Cl)c(C(F)(F)F)c1)CC(=O)NC1CCCCC1	nt	nt	nt	nt	1	nt	nt
CCCCNC(=O)c1cc(-c2ccc(F)cc2)on1	nt	nt	i	nt	32*	166*	79*
COc1cc(OC)cc(C(=O)N[C@H](C(=O)OCC(=O)c2c[nH]c3ccccc23)C(C)C)c1	13	1	nt	30	1	nt	nt
C[C@H]1CCCCO[C@H](CN(C)S(=O)(=O)c2ccc(Cl)cc2)[C@@H](C)CN([C@@H](C)CO)C(=O)c2cc(NC(=O)NC3CCCCC3)ccc2O1	2	-5	5[16.7 µM]	3	nt	nt	nt
